Screening results deposited in PubChem BioAssay by National Center for Advancing Translational Sciences (NCATS).
DT40 TDP1 no CPT: qHTS for Inhibitors of human tyrosyl-DNA phosphodiesterase 1 (TDP1): qHTS in cells in absence of CPT. AID 686978, 2013. DT40 Tdp1-/- hTDP1 cells, no CPT, ATP luminescence, 48 h. Potency, µM (highest dose often 46.2 µM), for inactives: top-dose activity change, negative = growth inhibition, actives largely listed as inhibitors. 15% of 420,000 active; note: potency is the fitted concentration of half-maximal effect; % is set by controls: 0 for no effect and ±100 for the full control effect; nearly all actives have a fitted effect of over 55% in size
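DT40 Tdp1-/-;hTDP1 cells, no CPT (DMSO vehicle only), 400 cells/well; compounds pin-transferred; ≥48 hr, 37 °C; CellTiter-Glo 30 min RT dark, luminescence read.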
TGFb SMAD3 inh: inhibitors of TGF-b signaling | HepG2 CAGA-GFP TGF-b/SMAD3 reporter, GFP fluorescence, 18 h; TGF-beta stimulated, 500 pg/mL final | Potency, µM (series often up to 46.1 µM), inactives show at the top dose activity, negative = inhibition, hits mostly inhibitors | 1.2% of 410,000 active | AID 588855; note: potency is the fitted concentration of half-maximal effect; % is set by controls: 0 for no effect and ±100 for the full control effect; nearly all actives have a fitted effect of over 65% in size
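Smad-responsive CAGA-GFP expression was quantified in HEPG2 cells exposed to compounds and 500 pg/mL final TGF-beta for 18 h at 37 degrees C; unstimulated wells defined full inhibition.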
HepG2 tox: HepG2 cytotoxicity, counter-screen for TGF-b inhibitors; HepG2 CAGA-GFP viability, ATP luminescence, 18 h; Potency, µM (top dose mostly 46.1 µM), without a hit: top-dose activity change, negative = cytotoxicity, most hits filed as cytotoxic; 0.76% of 410,000 active; note: potency is the fitted concentration of half-maximal effect
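CellTiter-Glo luminescence gave cytotoxicity after 18 hours at 37 degrees C. The cells were HepG2 CAGA-GFP in 1% FBS DMEM, stimulated with 500 pg/mL TGF-beta after compound addition. %Activity was normalised to no-cell wells (complete cell-killing) and DMSO (no toxicity), and curves were fitted and classified.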
TDP1 inh: TDP1 (human) enzyme inhibition | Q9NUW8 | recombinant TDP1, AlphaScreen DNA substrate cleavage | Potency, µM (doses to about 130 µM), without a hit: top-dose activity change, negative = inhibition, most hits filed as inhibitors | 0.28% of 350,000 active | AID 485290; note: potency is the fitted concentration of half-maximal effect; % is set by controls: 0 for no effect and ±100 for the full control effect; nearly all actives have a fitted effect of over 40% in size
Target sequence (Q9NUW8 whole entry, looked up): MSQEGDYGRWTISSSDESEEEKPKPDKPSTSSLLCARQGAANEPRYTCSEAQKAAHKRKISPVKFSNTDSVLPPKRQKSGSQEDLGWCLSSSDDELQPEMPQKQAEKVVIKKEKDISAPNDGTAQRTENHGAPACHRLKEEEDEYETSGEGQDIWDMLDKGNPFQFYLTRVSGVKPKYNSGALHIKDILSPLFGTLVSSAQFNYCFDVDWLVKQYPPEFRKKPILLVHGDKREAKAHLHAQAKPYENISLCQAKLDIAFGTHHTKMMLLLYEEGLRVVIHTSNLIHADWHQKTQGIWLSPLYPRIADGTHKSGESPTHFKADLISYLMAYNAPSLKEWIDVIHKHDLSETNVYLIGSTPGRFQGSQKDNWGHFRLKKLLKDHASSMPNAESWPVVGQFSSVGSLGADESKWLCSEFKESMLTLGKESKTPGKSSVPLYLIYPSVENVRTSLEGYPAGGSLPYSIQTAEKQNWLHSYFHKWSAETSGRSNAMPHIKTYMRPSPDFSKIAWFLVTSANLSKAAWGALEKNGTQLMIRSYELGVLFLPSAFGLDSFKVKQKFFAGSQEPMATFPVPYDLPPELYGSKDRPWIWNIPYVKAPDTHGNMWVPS
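Enzyme-compound mixtures sat 15 min at room temperature, followed by a 5 min reaction with 15 nM final substrate and 10 min with AlphaScreen beads. Recombinant human Tdp1 was used at 1 nM final.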
IL1B secr inh: inhibitors of inflammasome signaling (IL-1 beta secretion) | THP-1 LPS/ATP IL-1B secretion, AlphaLISA, 16 h; active compounds read low | activity change, % at 57.5 µM | 4.7% of 360,000 active | AID 743279; in the data active = activity change below about -50%; inconclusive = mostly about -30% to -49%; note: % is set by controls: 0 for no effect and ±100 for the full control effect
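Secreted IL-1B measured by AlphaLISA bead assay after 16 h compound exposure of THP-1 cells; compounds (final up to 57.5 uM) added 1 h before LPS (250 ng/mL) and ATP (1.25 mM) stimulation; lower signal means less secretion.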
TDP1 cell CPT: DT40-hTDP1 cell growth loss with CPT; chicken DT40 Tdp1-/-;hTDP1 cells + 20 nM CPT, ATP luminescence, 48 h; Potency, µM (titrated, usually from 46.2 µM), for the others: top-dose activity change, negative = growth inhibition, hits mostly inhibitors; 12% of 420,000 active; AID 686979; note: potency is the fitted concentration of half-maximal effect; % is set by controls: 0 for no effect and ±100 for the full control effect; nearly all actives have a fitted effect of over 55% in size
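Chicken DT40 Tdp1-/- cells stably complemented with human TDP1 were seeded at 400 cells/well in medium containing 20 nM camptothecin, exposed to pin-transferred compounds, and grown at 37 °C for at least 48 hr. Viability was read as ATP luminescence.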
Numbers without * were called inactive; [ ] = another dose, or the depositor's remark. Shown are actives, neighbours in structure and some others; about 18% of the full set was active somewhere. Unless noted, calls come from the whole dose curve; as a rule, active = well fitted curve in the direction sought with a large enough effect; inconclusive = small, poorly fitted or top-dose-only effect, or another doubt; inactive = no such curve, though single readings can be large; an effect the other way counts as inactive or inconclusive.

`COc1ccc(CC(=O)Nc2cccc(-c3ccc4nnc(C)n4n3)c2)cc1OC` gave DT40 TDP1 no CPT 9.2µM*, TGFb SMAD3 inh 0%, HepG2 tox -12%, TDP1 inh 0%, IL1B secr inh inconclusive and TDP1 cell CPT -25%.
Screening O=S(=O)(Nc1cccc(-c2ccc3nncn3n2)c1)c1cccc(F)c1 returned DT40 TDP1 no CPT -18%, TGFb SMAD3 inh 10%, HepG2 tox 4%, TDP1 inh -8%, IL1B secr inh 10 and TDP1 cell CPT -24%.
For COc1cccc(-c2coc3ccc(Br)cc3c2=O)c1 the results were TDP1 inh 3%.
For CN(C)CCOc1nc(-c2ccccc2)nc2c1oc1ccccc12 the results were DT40 TDP1 no CPT 23µM*, TGFb SMAD3 inh inconclusive, HepG2 tox -45%, TDP1 inh 3%, IL1B secr inh -99* and TDP1 cell CPT inconclusive.
C[C@H]1CN([C@@H](C)CO)C(=O)CCCn2nncc2CO[C@@H]1CN(C)Cc1ccccc1 was read as DT40 TDP1 no CPT -17%, TGFb SMAD3 inh 11%, HepG2 tox -4%, IL1B secr inh 22 and TDP1 cell CPT 0%.
For COc1ccc(-c2csc3nc(-c4ccccc4OC)oc(=O)c23)cc1 the results were DT40 TDP1 no CPT 23µM*, TGFb SMAD3 inh -1%, HepG2 tox -2%, TDP1 inh 0% and TDP1 cell CPT 21µM*.
Screening Cc1ccccc1C1CC(=O)Oc2cc(C)c(Br)c(C)c21 (stereo not drawn) returned TDP1 inh 2%.
`Cc1ccc(NC(=O)Cn2c(=O)n(CC(=O)NCCc3ccccc3)c(=O)c3ccccc32)cc1` gave DT40 TDP1 no CPT -14%, TGFb SMAD3 inh 6%, HepG2 tox 0%, TDP1 inh -2% and TDP1 cell CPT -25%.
For COc1ccc(S(=O)(=O)N2CCN(c3ccccc3)CC2)cc1C(=O)N1CCCC1 the results were DT40 TDP1 no CPT -20%, TGFb SMAD3 inh -3%, HepG2 tox 0%, TDP1 inh 3%, IL1B secr inh 10 and TDP1 cell CPT -1%.
N#CC(C#N)=C1C=CC=CN1/C(=C\c1ccco1)C(=O)c1ccc(Cl)cc1 was read as DT40 TDP1 no CPT 0.92µM*, TGFb SMAD3 inh inconclusive, HepG2 tox -12%, TDP1 inh 4%, IL1B secr inh -101* and TDP1 cell CPT 0.58µM*.
Screening CC(=O)NCCNc1nc2c(-c3ccccc3)nnn2c2ccccc12 returned DT40 TDP1 no CPT 8.2µM*, TGFb SMAD3 inh 3%, HepG2 tox -5%, IL1B secr inh 28 and TDP1 cell CPT inconclusive.
Screening c1nc(NC2CCNCC2)c2cc(-c3ccc4c(c3)OCO4)ccc2n1 returned DT40 TDP1 no CPT 15µM*, TDP1 inh 3% and TDP1 cell CPT inconclusive.
CCCC(=O)NC(Nc1cc(C(F)(F)F)ccc1Cl)C(Cl)(Cl)Cl (stereo not drawn) was read as DT40 TDP1 no CPT 18µM*, TGFb SMAD3 inh inconclusive, HepG2 tox -22%, TDP1 inh -14%, IL1B secr inh -3 and TDP1 cell CPT 18µM*.
For CCN(Cc1cc2cc(OC)ccc2[nH]c1=O)C(=O)c1ccncc1 the results were DT40 TDP1 no CPT -11%, TGFb SMAD3 inh 0%, HepG2 tox 5%, TDP1 inh -3%, IL1B secr inh 0 and TDP1 cell CPT -7%.
For COc1ccc(CN(C(=O)Nc2cccc(Cl)c2)c2ccccn2)cc1OC the results were DT40 TDP1 no CPT 13µM*, TGFb SMAD3 inh -32%, HepG2 tox -17%, TDP1 inh -5% and TDP1 cell CPT inconclusive.
CC(=O)Nc1ccc(NC(=O)COc2cccc3c2OC(C)(C)C3)cc1 was read as DT40 TDP1 no CPT -26%, TGFb SMAD3 inh 17%, HepG2 tox 1%, TDP1 inh 7%, IL1B secr inh 1 and TDP1 cell CPT -16%.
Screening CCOC(=O)N1CCN(C(=O)CSc2nc3c([nH]c4ccccc43)c(=O)n2C)CC1 returned DT40 TDP1 no CPT -19%, TGFb SMAD3 inh 13µM*, HepG2 tox -75%, TDP1 inh 5%, IL1B secr inh 8 and TDP1 cell CPT -29%.
CCC1CN(CCNC(=O)c2cc3ccccc3oc2=O)Cc2cc(OC)ccc2O1 (stereo not drawn) was read as DT40 TDP1 no CPT -9% and TDP1 cell CPT 2%[9.04 µM].
CC1(C)CC2CC(C)(CN2S(=O)(=O)c2ccc(C(=O)Nc3ccc(Cl)c(S(=O)(=O)N4CCOCC4)c3)cc2)C1 (stereo not drawn) was read as DT40 TDP1 no CPT 3.7µM*, TGFb SMAD3 inh inconclusive, HepG2 tox 3%, TDP1 inh 4%, IL1B secr inh 27 and TDP1 cell CPT 3.3µM*.
`CN(C)c1ccc(C(=O)NCc2ccc3c(c2)OCO3)cc1` gave DT40 TDP1 no CPT 8%, TGFb SMAD3 inh -2%, HepG2 tox 15%, IL1B secr inh -19 and TDP1 cell CPT -1%.
`COc1ccc(C2c3c(nc(CCc4ccccc4)[nH]c3=O)Oc3ccc4ccccc4c32)cc1OC` (stereo not drawn) gave TDP1 inh 1%.
For Cc1ccc(CNc2ncnc3cc(Cl)ccc23)o1 the results were DT40 TDP1 no CPT 13µM*, TGFb SMAD3 inh 0%, HepG2 tox -6%, TDP1 inh 3%, IL1B secr inh -18 and TDP1 cell CPT 10µM*.
For CCN(CC)c1ccccc1/C=C/[n+]1ccc(CCCCI)c2ccccc21 the results were DT40 TDP1 no CPT 0.56µM*, TGFb SMAD3 inh inconclusive, HepG2 tox -28% and TDP1 cell CPT 0.63µM*.
`O=C(c1ccc(C(F)(F)F)cc1)N1CCC(=O)N([C@H](COCc2ccc(C(F)(F)F)cc2)Cc2ccccc2)CC1` gave DT40 TDP1 no CPT inconclusive, TDP1 inh 4%[96 µM], IL1B secr inh 0 and TDP1 cell CPT 23µM*.
